Peg3 promoter = Peg3 promoter-driven luciferase inhibitors, primary screen, cell-based, HeLa, luciferase luminescence | HeLa PEG-Prom luciferase reporter, overnight | inhibition, % at 20 µM | 360,000 tested, 1.7% active;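 active = inhibition of at least 50% at 20 µM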
PPC-1+TRAIL kill = compounds killing PPC-1 cancer cells with TRAIL present, primary screen, TRAIL potentiator project, ATPLite luminescence, uHTS; cell killing (% activity), % at 4 µM or 5 µM; AID 1443, 2008; PPC-1 cells + TRAIL, ATPLite viability luminescence; 220,000 tested, 0.41% active;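 active = cell killing above 50% in the first pass at 4 µM, then a duplicate retest at 5 µM averaging 50% or more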;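 note: plate controls were cells with TRAIL plus DMSO for no effect and medium-only wells lacking cells for full effect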
KKLEB cytotox = cytotoxicity in KKLEB CF airway cells, primary screen, cytotoxicity control for CF NF-kB inhibitor project, cell-based, uHTS, fluorescence assay plates; KKLEB CF airway cells viability, ATPlite luminescence, overnight; hits give low values; cells stimulated with P. aeruginosa culture filtrate; activity change (cytotoxicity), % at 5 µM; 360,000 tested, 0.36% active; AID 602141, 2011;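 active = corrected activity change at or below -50% at 5 µM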
HIF-2a block = HIF-2a reporter inhibitors, primary screen, luminescence, 786-0 RCC cells; 360,000 tested, 0.72% active; inhibition, % at 18.8 µM; 786-0 RCC cells HIF-2a reporter, luciferase luminescence, overnight;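 active = inhibition of the luminescence signal of 40% or more relative to plate controls, in a single-dose primary screen at 18.75 µM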
CF NFkB block = inhibitors of PAF-induced NF-kB signaling, primary screen, cell-based, GFP fluorescence, uHTS | KKLEB NF-kB-GFP reporter, GFP fluorescence overnight | inhibition, % at 5 µM | 360,000 tested, 0.86% active | AID 588850, 2011;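 active = at least 50% inhibition at 5 µM, scaled per plate between neutral and stimulator controls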;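 note: PAF is a Pseudomonas aeruginosa culture filtrate used as stimulus; plate controls were PAF-stimulated DMSO wells for no effect and unstimulated DMSO wells for full effect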
C8 TRAIL sens = viability loss with TRAIL in NB7+C8 cells, primary screen, TRAIL sensitizer project, cell-based, ATPlite luminescence; inhibition (viability loss, TRAIL sensitization), % at 10 µM; 360,000 tested, 1% active;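 active = compounds causing at least 50% loss of cell viability in the single-dose screen, relative to plate controls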
Active calls of the source: *; / = no result given. Only some compounds are listed: those with a hit (about 3.1% of all), similar ones and a draw of the others.

SMILES	Peg3 promoter	PPC-1+TRAIL kill	KKLEB cytotox	HIF-2a block	CF NFkB block	C8 TRAIL sens
C=CCn1c2ccccc2c2nnc(SCCN3CCCCC3)nc21	19	/	0	10	-28	-5
CCC(CO)Oc1cc(NCc2ccc(Cl)cc2)c2ncn(C(C)C)c2c1 (stereo not drawn)	15	/	-6	3	15	-2
COc1cccc2c1CCc1c-2nc2ccccc2c1C(=O)O	-128	/	-7	-93	2	68*
COc1cccc(OCc2ccc(Cl)cc2)c1C#N	-221	31	-32	-200	-13	59*
O=C(NCc1cccnc1)c1cc(C2CCCCN2C(=O)c2ccc(Cl)cc2)on1 (stereo not drawn)	-6	/	4	0	-18	-16
COc1cc2sc(-c3ccccc3OC)c(-c3ccc(OCCN4CCCCC4)cc3)c2cc1OC	89*	/	-30	19	19	31
CC(C)C[C@H](CO)N(Cc1ccccc1)S(=O)(=O)N(Cc1ccccc1)[C@@H](CO)CC(C)C	53*	/	-22	-11	38	19
CCCCNC(=NCc1cccc(C(F)(F)F)c1)Nc1ccccc1	76*	/	-8	-4	11	6
Cc1cccnc1CCNC(=O)c1ccc(OC2CCN(Cc3ccccn3)CC2)cc1	72*	/	-1	19	-36	-6
Clc1ccc(Cc2noc(CN3CCN(c4ccccc4)CC3)n2)c(Cl)c1	54*	-5	-2	12	-19	-9
O=C(Cc1ccccc1)Nc1ccc2[nH]ncc2c1	-20	/	-3	-27	14	-1
CCOc1cc(CNC2CCCC2)cc(Cl)c1OCc1ccccc1	57*	5	-4	20	-4	9
CCN(CC)CCNC(=O)c1ccc(NC(=O)c2cn(-c3ccc(F)cc3)nc2-c2cccc(OC)c2)cc1	101*	/	-19	-17	-16	37
COc1ccccc1C(=O)NNC(=O)c1ccc(Br)cc1	-60	/	11	-83	3	19
CSc1ccccc1OCc1cc(C(=O)N(C)Cc2ccncn2)no1	-235	/	10	-249	-2	-3
CN(CC(=O)Nc1cccc(F)c1)C(=O)CCCN1C(=O)c2cccc3cccc(c23)C1=O	-62	/	-1	-69	-1	-2
COc1ccc(/C=C2/SC(=S)N(CCCC(=O)Nc3ccc(O)cc3)C2=O)cc1OC	26	/	-13	42*	9	-1
CC12CCC(C(=O)CC1=O)C2(C)C (stereo not drawn)	-16	/	-16	-2	13	5
O=c1[nH][nH]c(=O)c2nc(Nc3ccccc3)ncc12	-2	/	14	-2	-2	-2
O=C(OCc1ccccc1)c1ccc(NCc2cc(O)ccc2O)cc1	92*	/	-56*	78*	81*	90*
O=C(Cc1cccc(NC(=O)C2CCCN(C(=O)C3CCCCC3)C2)c1)Nc1cccc(C(=O)N2CCCC2)c1 (stereo not drawn)	0	/	-12	2	4	-19
NC(Cc1ccc(Cl)cc1)c1csc(Nc2nccc(C(F)(F)F)n2)n1 (stereo not drawn)	83*	/	-23	10	-4	23
CCn1c(O)c(N=Nc2ccc3ccccc3n2)c2ccccc21	-322	3	8	-327	-22	7
CC(C)[C@H](NS(=O)(=O)c1cccc(C(F)(F)F)c1)C(=O)OCC(=O)NC(=O)NCc1ccco1	18	/	-7	17	21	3
COc1ccc(Cc2c(C)nc(N)nc2Cl)cc1	7	7	3	16	11	-5
SMILES	Peg3 promoter	PPC-1+TRAIL kill	KKLEB cytotox	HIF-2a block	CF NFkB block	C8 TRAIL sens
COc1ccc(NC(=O)/C=C/c2cc(Br)ccc2OC)cc1	10	16	-8	-11	-13	14
O=C(Nc1nc(-c2nc3ccccc3s2)cs1)C1CC1	-344	28	-8	-274	-23	52*
Cc1ccc(NC2=C/C(=N/S(=O)(=O)c3cccs3)c3ccccc3C2=O)cc1C	-64	12	-14	-40	47	26
CN(C)CCN(C)Cc1ccccc1Sc1cccc2ccccc12	102*	28	-12	3	28	6
COc1ccccc1-c1nnc2sc(-c3ccc(N(C)C)cc3)nn12	-51	-19	-3	-15	53*	-18
CC(=O)N1CCN(C(=O)CNC(=O)c2ccc(C)s2)CC1	-11	/	-10	17	11	-9
NC(Cc1ccccc1)c1csc(Nc2ccc(C(=O)c3ccccc3)cc2)n1 (stereo not drawn)	66*	/	-19	4	8	33
CC(C)(C)OC[C@H](NC(=O)c1[nH]cnc1C(=O)Nc1ccccc1F)C(=O)OC(C)(C)C	1	/	12	17	2	60*
Cc1ccc2nc3cc([N+](=O)[O-])cc([N+](=O)[O-])c3cc2c1	75*	/	-39	-130	68*	37
CCOC(=O)C1=C(c2ccccc2)NC(SCC(=O)Nc2cccc(C)c2)=C(C#N)C1c1ccco1 (stereo not drawn)	70*	10	-3	13	15	4
CC1CCN(C(=O)c2ccc(NC3=C(Cl)C(=O)N(Cc4ccccc4)C3=O)cc2)CC1	40	/	-4	-2	12	25
N#C/C(=C\c1cc(Cl)cc(Cl)c1O)C(=O)NC1CCCCC1	13	10	8	-2	-11	54*
Cc1cc(C(=O)COC(=O)c2cccc(S(=O)(=O)N(C)C)c2)c(C)n1CC1CCCO1 (stereo not drawn)	-301	/	-9	-164	3	62*
CN(NC(=O)c1ccc(Cl)cc1)c1nc(-c2ccccc2)nnc1C(F)(F)F	22	-17	-7	22	5	49*
CN(Cc1ccc(OC(F)F)cc1)C(=O)c1cccc(S(=O)(=O)N2CCN(Cc3ccccc3)CC2)c1	16	/	-19	13	11	12
FCCCOc1ccc(-c2nccc(-c3ccccn3)n2)cc1	-173	/	7	-215	-26	8
CC1(c2nnnn2Cc2ccccc2)CCC(=O)N1CC1CCCCC1 (stereo not drawn)	/	/	/	15	/	-7

Bioassay records from PubChem BioAssay.
